# Measured potencies and affinities stand elsewhere. Values without a mark were called inactive. The rule behind the calls is not given here.
# Experiment: viability loss in HEK293 cells – cell-based, plate reader, cherry-picked samples, cytotoxicity control, dose response (AID 743446)
# Conditions: active compounds read low; at 26 µM unless noted
row,Structure (SMILES),max activity
1,O=C(Nc1ccc(N2CCOCC2)c(S(=O)(=O)Nc2ccccc2Cl)c1)c1ccc(F)cc1,-18.2% [at 0.1 µM]
2,Cc1ccc2nc(CSc3nc(C)ccc3C#N)[nH]c2c1,-29.6% [at 1.6 µM]
3,O=C(C[C@@H]1C[C@H]2c3cc(NC(=O)c4ccc5c(c4)OCO5)ccc3O[C@H]2[C@@H](CO)O1)NCc1ccc(Oc2ccccc2)cc1,-15.7% [at 0.05 µM]
4,COc1ccc(-c2cc3nc(NCC4CCCCC4)n(C)c(=O)c3s2)cc1OC,41.6% [at 1.6 µM]
5,O=C(Nc1nc2cc3c(cc2s1)OCO3)c1ccco1,45.6% [at 0.05 µM]
6,C[C@@H]1CN([C@H](C)CO)C(=O)c2cc(C#CCN(C)C)cnc2O[C@@H]1CN(C)C(=O)CN1CCOCC1,12.9% [at 0.195 µM]
7,CCC(=O)Nc1cc2nn(-c3ccc(OC)cc3)nc2cc1C,0% [setting not given]
8,COCCn1c(C)cc(C(=O)CSc2nnnn2C2CCCC2)c1C,21%
9,Cc1ccc(-c2noc(-c3cccs3)n2)cc1,22.5% [at 12 µM]
10,O=C(CN1C(=O)c2ccccc2S1(=O)=O)c1ccc(F)cc1,63.1%
11,COc1ccc(NC(=O)N(C)C[C@@H]2OCCCC[C@H](C)Oc3ccc(NC(=O)NC4CCCCC4)cc3C(=O)N([C@H](C)CO)C[C@@H]2C)cc1,7.92% [at 0.195 µM]
12,Cc1cc(C(=O)COC(=O)C2CC2)c(C)n1-c1ccc(F)cc1,9.72% [at 12 µM]
13,Cc1noc(C)c1S(=O)(=O)Nc1ccc2c(c1)C(=O)N([C@H](C)CO)C[C@H](C)[C@H](CN(C)C(=O)Nc1ccc(F)cc1)OCCCC[C@@H](C)O2,16.1% [at 0.1 µM]
14,COc1ccc(-n2sc3ccc(F)cc3c2=O)cc1,-22.4% [at 0.05 µM]
15,N#C[C@@H]1[C@H](c2ccc(C#Cc3ccccc3F)cc2)[C@@H](CO)N1C(=O)C1CCCC1,-15.6%
16,N#C[C@@H]1[C@H](c2ccc(C#Cc3cccc(F)c3)cc2)[C@@H](CO)N1C(=O)C1CCC1,22.1% [at 12 µM]

row,Structure (SMILES),max activity
1,COc1cc(NC(=O)c2cccs2)c(C(=O)OCC(=O)c2cc(C)n(-c3ccccc3)c2C)cc1OC,17.2%
2,C[C@@H]1CN([C@@H](C)CO)C(=O)c2cc(NS(C)(=O)=O)ccc2O[C@@H](C)CCCCO[C@@H]1CN(C)Cc1ccc(C(F)(F)F)cc1,-12.9% [at 0.1 µM]
3,C[C@H]1CCCCO[C@@H](CN(C)C(=O)Nc2ccccc2)[C@@H](C)CN([C@@H](C)CO)C(=O)c2cc(NC(=O)NC3CCCCC3)ccc2O1,12.4% [at 0.05 µM]
4,Cc1ccc(NC(=O)c2ccc3c(c2)OCCO3)cc1C,32.4% [at 0.38 µM]
5,COC(=O)c1c(N)sc(C(=O)NCCc2ccccc2)c1C,16.2% [at 3 µM]
6,O=C(NCCOc1ccccc1)[C@@H]1CCCN1C(=O)c1cccs1,-12.7% [at 0.05 µM]
7,COc1ccc2[nH]c3c(c2c1)CCN1C(=O)N([C@@H](C)C(=O)NCc2ccc(C)cc2)C(=O)[C@]31C,-9.06% [at 6 µM]
8,O=C(NCCc1ccccc1)c1ccc2c(c1)OCCO2,15.3% [at 0.195 µM]
9,O=C(O)c1ccc(N/N=C/c2ccc(OC(=O)c3cccc(Cl)c3)cc2)cc1,-7.42% [at 3 µM]
10,C[C@@H]1CN([C@H](C)CO)C(=O)c2cc(NC(=O)Nc3cccc4ccccc34)ccc2O[C@@H]1CN(C)C(=O)Nc1ccccc1,29.1% [at 0.8 µM]
11,CC(C)Oc1ccc(CNC(=O)CC(c2ccccc2)c2cc(Cl)ccc2O)cc1 (stereo unspecified),29.6% [at 0.8 µM]
12,COc1ccc(-c2cc(C(=O)Nc3cccc(O)c3)no2)cc1,75.5% [at 0.195 µM]
13,CC(=O)N1CCCC(c2cc(C(=O)Nc3ccccc3)no2)C1 (stereo unspecified),-27% [at 12 µM]
14,CCOC(=O)c1cn2nc(N3CCCCC3)ccc2n1,-14% [at 3 µM]
15,COc1ccccc1N/C=C/c1onc(C)c1[N+](=O)[O-],-8.08% [at 0.8 µM]
